In PubChem BioAssay (NCI):
This is part of a sample that, as a whole, favours compounds with a hit. Of some 83,000 tested, about 20% had one in any assay.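 For each line, cells grew in 96-well plates with the test compound present at a single concentration for 48 hours.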 Calls of active or inactive are those of the source. How the source made its calls: active means growth percent below 10; inactive means the rest.

The compounds below were run on NCI-H522 lung (assay: NCI-60 one-dose screen, 48 h (100 = growth as untreated, 0 = no growth, -100 = all killed)). Details: 10 µM unless noted.

Q: Cc1ccc(-c2onc3c(=O)[nH]nc(-c4ccccc4)c23)cc1 was tested. Which growth did it give?
A: Its growth is -19.5% (active).

Q: Which growth does the source give for O=C1CSC(=S)N1CCc1ccc(O)cc1 here?
A: Its growth is 46.8% (inactive).

Q: CNC(=O)c1cc(Oc2ccc(NC(=O)Nc3ccc(Cl)c(OC(F)(F)F)c3)c(F)c2)ccn1 was tested. Which growth did it give?
A: The growth was 5.56% (active).

Q: Which growth does the source give for N#C/C(=C\c1ccc(-c2ccc(Cl)c(Cl)c2)o1)c1nc(-c2ccco2)cs1 here?
A: The growth was 89.3% (inactive).

Q: For O=S(=O)(Nc1ccc(OC(F)F)cc1)c1ccc(-c2cnc(C3CC3)o2)cc1, which growth is on record?
A: Its growth is 43% (inactive).

Q: O=C1Nc2cc(-c3ccc(O)cc3)ccc2/C1=C/c1ccc[nH]1 was tested. Which growth did it give?
A: The growth was 1.89% (active).

Q: With CON1C(=O)CC[C@]2(C)[C@H]3CC[C@@H]4C([C@@]5(C)CCC(=O)O5)CC[C@@]4(C)[C@]3(C)CC[C@H]2C1(C)C (stereo not given in full) as the compound, how does the growth read?
A: The growth was 85.9% (inactive).

Q: Which growth does the source give for Cn1cc(C(=O)c2nc(-c3c[nH]c4ccc(Br)cc34)no2)c2cc(F)ccc21 here?
A: Its growth is 90.5% (inactive).

Q: How did the growth turn out when COc1ccc(-n2nc(C)c3c(Nc4ccc(NC(=O)Nc5cccc(C(F)(F)F)c5)cc4)ncnc32)cc1 was run?
A: The growth was 4.21% (active).

Q: For CC(C)C1=C[C@@]23CC[C@@H]4[C@](C)(CCC[C@@]4(C)C(=O)N4CCCNCC4)[C@H]2C[C@@H]1[C@H]1C(=O)CCC(=O)[C@H]13, which growth is on record?
A: Its growth is 91.5% (inactive).

Q: For C#CCOc1ccc2ncnc(N3CCC(NC(=O)CCl)CC3)c2c1, which growth is on record?
A: Its growth is 55.6% [8.25 µM] (inactive).

Q: Cc1ccc(NC(=O)/C=C/c2ccccc2)c(C(N)=O)c1 was tested. Which growth did it give?
A: The growth was -8.74% (active).

Q: Which growth does the source give for COc1ccc(/C=C\c2cc(OC)c(OC)c(OC)c2)cc1OC(=O)c1cccc(Cn2cc(CCOC(=O)[C@H](N)Cc3cn(C)c4ccccc34)nn2)c1 here?
A: The growth was 18.9% (inactive).

Q: How did the growth turn out when O=C1c2ccccc2C(=O)c2c1ccc1[nH]c(-c3cccs3)nc21 was run?
A: Its growth is 78.9% (inactive).

Q: How did the growth turn out when CN1CCN(Cc2ccc(NC(=O)c3cncc(C#Cc4cncn5ccnc45)c3)cc2C(F)(F)F)CC1 was run?
A: Its growth is 47.3% (inactive).

Q: How did the growth turn out when CC(C)(C)c1cc(/C=N\NC(=O)/C=C/C=C/c2ccc3c(c2)OCO3)c(O)c(C(C)(C)C)c1 was run?
A: Its growth is 80.1% (inactive).

Q: With CCCc1cc(=O)n2c(C(=O)Nc3ccc(F)cc3)c(C(=O)Nc3ccc(F)cc3)sc2n1 as the compound, how does the growth read?
A: The growth was 62.7% [30 µM] (inactive).

Q: O=C(O)COc1ccc(Cl)cc1C1CCCCC1 was tested. Which growth did it give?
A: The growth was 99% (inactive).

Q: For NC(=O)c1cc(Br)ccc1NC(=O)/C=C/c1ccccc1, which growth is on record?
A: The growth was -24.9% (active).

Q: Cc1nn(-c2ccc(F)cc2)c2ncnc(Oc3ccc(NC(=O)Nc4ccc(Cl)c(C(F)(F)F)c4)cc3)c12 was tested. Which growth did it give?
A: The growth was 99.7% (inactive).

Q: How did the growth turn out when CSc1nc(-c2cccc(NC(=O)CCl)c2)c(C#N)c(=O)n1C was run?
A: The growth was -73.7% (active).

Q: How did the growth turn out when CCCCN(CCCC)CCCn1c(-c2ccccc2)ccc1-c1ccccc1 was run?
A: The growth was 58.3% (inactive).

Q: With Cc1c(/C=C/[N+](=O)[O-])ccc2c1[nH]c1ccccc12 as the compound, how does the growth read?
A: The growth was 94.8% (inactive).

Q: c1ccc(Cn2cc(-c3nc4ccccc4s3)c3cccnc32)cc1 was tested. Which growth did it give?
A: The growth was 87.9% (inactive).

Q: For O=C(N/N=C/c1c[nH]c2ccccc12)c1cc(-c2ccccc2)on1, which growth is on record?
A: The growth was 75% (inactive).

Q: For CCCn1c(=O)[nH]c(N)c([C@H]2c3ccccc3Oc3[nH]c(=O)n(CCC)c(=O)c32)c1=O, which growth is on record?
A: Its growth is 20.7% (inactive).

Q: CC(=O)O[C@H]1[C@@H]2OC(=O)C(CSc3ccccc3)[C@@H]2C[C@H]2O[C@]2(C)CC/C=C(\C)CCC[C@@H]1C (stereo not given in full) was tested. Which growth did it give?
A: The growth was -87.2% (active).

Q: With O=C1Nc2ccc(Br)cc2C12Oc1ccccc1C1CC(c3ccc(F)cc3)=NN12 (stereo not given) as the compound, how does the growth read?
A: The growth was 81% (inactive).

Q: Which growth does the source give for C=C1c2nc3ccccc3n2C=C(c2cccc(Cl)c2)N1Cc1ccc(OC)cc1 here?
A: The growth was -10.9% (active).

Q: For C#CC(F)(F)[C@]1(O)CC[C@H]2[C@@H]3CCC4=CC(=O)CCC4=C3[C@@H](c3ccc(C(C)=O)cc3)C[C@@]21C, which growth is on record?
A: Its growth is -73% (active).

Q: How did the growth turn out when CC(=O)O[C@H]1CC[C@]2(C)[C@H]3CC=C4[C@@H]5CC(C)(C)CC[C@]5(C(=O)NCCNCCNCCN)CC[C@@]4(C)[C@]3(C)CC[C@H]2C1(C)C was run?
A: Its growth is 54.3% (inactive).

Q: How did the growth turn out when COc1ccc(-c2cc(NC(=O)Nc3ccc4ncsc4c3)no2)cc1 was run?
A: Its growth is 88.3% (inactive).

Q: With CCN(CC)c1ccc(-c2cc(-c3cc(OC)c(OC)c(OC)c3)nc(N3CCOCC3)c2C#N)cc1 as the compound, how does the growth read?
A: The growth was -15.6% (active).

Q: Which growth does the source give for CC1=CC(=NN=c2cc(C)n([O-])c(C)c2)C=C(C)[N+]1=O here?
A: The growth was 67.6% (inactive).

Q: Which growth does the source give for Cc1ccc2oc(=O)cc(C3c4ccc([nH]4)C(c4cc(=O)oc5ccc(C)cc45)c4ccc([nH]4)C(c4cc(=O)oc5ccc(C)cc45)c4ccc([nH]4)C(c4cc(=O)oc5ccc(C)cc45)c4ccc3[nH]4)c2c1 (stereo not given) here?
A: The growth was -63.5% (active).
